Results from PubChem BioAssay (NCI).
Compounds without any hit were thinned out: in the full panel of roughly 83,000, 20% have a hit.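 96-well plates, one dose, 48 hours. Percent growth reported; active if below 10.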 Activity calls are given as the source filed them.

Assays:
Assay in all cases: NCI-60 one-dose screen, 48 h (100 = growth as untreated, 0 = no growth, -100 = all killed)
Settings in all cases: 10 µM unless noted
[1] = test system: HCT-15 colon
[2] = test system: HT29 colon
[3] = test system: SNB-75 CNS
[4] = test system: SNB-19 CNS
[5] = test system: U251 CNS
[6] = test system: PC-3 prostate
[7] = test system: SK-MEL-5 melanoma
[8] = test system: UACC-62 melanoma
[9] = test system: LOX IMVI melanoma
[10] = test system: SK-MEL-28 melanoma

Measured: growth

C[C@@H]1CC2C3CCC4=CC(=O)C=C[C@]4(C)[C@@]3(Cl)[C@@H](O)C[C@]2(C)[C@@]1(OC(=O)c1ccco1)C(=O)CCl (stereo not given in full)
inactive: [1] 79.7% | [2] 70.8% | [3] 86.3% | [4] 86% | [5] 85% | [6] 49.9% | [7] 55% | [8] 42% | [9] 61.6% | [10] 88.9%

O=C(/C=C/c1ccccc1Br)c1cccc(OCCCCOc2cccc(C(=O)/C=C/c3ccccc3Br)c2)c1
inactive: [1] 81.6% | [2] 89.3% | [3] 79.7% | [4] 90.8% | [5] 77% | [6] 92% | [7] 98.7% | [8] 78.8% | [9] 86.4% | [10] 102%

COc1cc(C2CC(c3ccccc3)=NN2C=O)ccc1Oc1ccnc2cc(Cl)ccc12 (stereo not given)
inactive: [1] 59.3% | [2] 75.9% | [3] 69.9% | [4] 71.2% | [5] 88.6% | [6] 31.4% | [8] 54.3% | [9] 56.6% | [10] 75.9%
active: [7] 1.25%

O=C1/C(=C/c2cc(F)cc(F)c2)Cc2cc(F)cc(F)c21
inactive: [1] 95.4% | [2] 92.3% | [3] 93.9% | [4] 86.8% | [5] 104% | [6] 88.1% | [7] 76.8% | [8] 85.6% | [9] 86.8% | [10] 96.7%

COc1ccc(N=C2CSc3nnc(-c4cc(F)c(Cl)cc4Cl)n3N2)cc1
active: [1] 5.01% | [2] -66.9% | [3] -60.6% | [4] 0.21% | [5] -52.2% | [6] -55% | [7] -63.1% | [9] -42.1% | [10] -31.3%
inactive: [8] 20.9%

COc1ccc(-c2nc(SCCC(C)C)nc(Nc3ccc(C(=O)O)cc3)c2C#N)cc1
inactive: [1] 60.6% | [2] 84% | [3] 92.2% | [4] 88.8% | [5] 81.5% | [6] 58.4% | [7] 73.9% | [8] 86.8% | [9] 82.6% | [10] 89.7%

CCN(CC)CCNC(=O)n1cc(-c2ccncc2)c(-c2ccc(Cl)c(OC)c2)n1
inactive: [1] 96.1% | [2] 59.4% | [3] 64.7% | [4] 93% | [5] 90.3% | [6] 88.2% | [7] 94.1% | [8] 72.5% | [9] 92.3% | [10] 90.2%

O=C(N/N=C\c1cc(Br)ccc1O)c1ccncc1
active: [8] 1.24%
inactive: [1] 21.4% | [2] 36.3% | [3] 76.4% | [4] 53.7% | [5] 28.6% | [6] 48.3% | [7] 39.8% | [9] 18% | [10] 45.8%

CCSCC1CC(O)(c2ccccc2)C(c2ccccc2)C(c2ccc(F)cc2)O1 (stereo not given)
active: [1] 3.78% | [2] -18.7% | [3] -14% | [4] 8.78% | [5] -11.8% | [6] -21.1% | [7] -84.2% | [8] -44.4% | [9] -64.5% | [10] -39.4%

O=C(O)C(CCc1ccccc1)NCc1ccccc1 (stereo not given)
inactive: [1] 99.2% | [2] 96.2% | [3] 90.3% | [4] 97.5% | [5] 107% | [6] 91.3% | [7] 109% | [8] 94.5% | [9] 92% | [10] 107%

COc1ccc(-c2cc(-c3cc4ccccc4oc3=O)n(-c3ccccc3)n2)cc1
inactive: [1] 103% | [2] 83.8% | [3] 77% | [4] 82% | [5] 31.4% | [6] 76.1% | [7] 94.5% | [8] 80.3% | [9] 59.8% | [10] 106%

O=[N+]([O-])c1ccc(SSc2ccc([N+](=O)[O-])cc2Cl)c(Cl)c1
inactive: [1] 105% | [2] 98.2% | [3] 84% | [4] 99.5% | [5] 89.6% | [6] 93.2% | [7] 95.5% | [8] 79.7% | [9] 77.3% | [10] 109%

CCN(CC)CC(=O)Nc1c(C)cc(C(=O)NN)cc1C
inactive: [1] 103% | [2] 96.1% | [3] 84.9% | [4] 97.3% | [5] 97.5% | [6] 101% | [7] 102% | [8] 97.6% | [9] 94.3% | [10] 106%

CCOCCNc1ccc(S(=O)(=O)c2ccc(N)cc2)cc1N
inactive: [1] 109% | [2] 114% | [3] 96.7% | [4] 114% | [5] 98.2% | [6] 111% | [7] 102% | [8] 95.1% | [9] 91.1% | [10] 112%

CCOC(=O)Cn1c(-c2nonc2NC(=O)c2ccccc2F)nc2ccccc21
inactive: [1] 29.2% | [2] 27.4% | [3] 70.1% | [4] 47.1% | [5] 28.1% | [6] 44.7% | [7] 32.4% | [8] 42.4% | [9] 10.3% | [10] 71.1%

C=CCN(CC#N)CC=C
inactive: [1] 116% | [2] 94.5% | [3] 96.2% | [4] 109% | [5] 100% | [6] 91% | [7] 94.9% | [8] 102% | [9] 101% | [10] 104%

CCCCCCCCCCCC1=NC(C)(C)CN1C(C)C
active: [2] 0.372% | [7] -24.7% | [8] -51.3% | [10] -54.7%
inactive: [1] 11.8% | [3] 52% | [4] 86.7% | [5] 37% | [6] 34.6% | [9] 34.6%

CN1CCC2(CC1)N=C(SCC(=O)Nc1cnc3ccccc3c1)C(c1ccc(Br)cc1)=N2
active: [2] -67.1% | [5] -24.7% | [7] -96.2% | [8] -78.9% | [9] -78.5% | [10] -70.1%
inactive: [1] 12% | [3] 25.4% | [4] 40.7% | [6] 21.3%

c1csc(-c2cnc3nonc3n2)c1
inactive: [1] 89.7% | [2] 91.2% | [3] 79.8% | [4] 81.6% | [5] 88% | [6] 66.3% | [7] 87.9% | [8] 79.3% | [9] 62.6% | [10] 104%

Cc1cc(-c2ccc(N=Nc3c(S(=O)(=O)O)cc4cc(S(=O)(=O)O)cc(O)c4c3O)c(C)c2)ccc1N=Nc1c(S(=O)(=O)O)cc2cc(S(=O)(=O)O)cc(O)c2c1O
inactive: [1] 109% | [2] 103% | [3] 82.4% | [4] 106% | [5] 101% | [6] 93.6% | [7] 101% | [8] 114% | [9] 107% | [10] 110%

C#Cc1cccc(Nc2nc3cc([N+](=O)[O-])ccc3nc2Nc2ccc(O)cc2)c1
active: [1] 0.208% | [2] -80.7% | [5] 2.57% | [6] 2.88% | [8] -15.9% | [9] -87.5%
inactive: [3] 43.8% | [4] 23.3% | [7] 47.1% | [10] 21.5%

O=C1OCC2=C1C(c1ccccc1)c1cc3c(cc1N2CCO)OCO3 (stereo not given)
active: [7] -12.3%
inactive: [1] 24% | [2] 12.5% | [3] 31.4% | [4] 36% | [5] 20.3% | [6] 24.5% | [8] 28.9% | [9] 37% | [10] 50.5%

CCCNCCC(C)=O
inactive: [1] 111% | [2] 98.1% | [3] 107% | [4] 97.1% | [5] 68.8% | [6] 97.1% | [7] 115% | [8] 98% | [9] 94.5% | [10] 108%

COc1ccc(-c2cnc(-c3ccncc3-c3cccc(OC)c3)o2)cc1
active: [1] 7.4% | [2] -36.6% | [7] -20.4%
inactive: [3] 41.2% | [4] 25.8% | [5] 24.3% | [6] 16.9% | [8] 24.9% | [9] 27.3% | [10] 57.6%

CC(C)c1nc2ccccc2n1CC(=O)N/N=C/c1cccc(O)c1
inactive: [1] 104% | [2] 104% | [3] 94.1% | [4] 91.8% | [5] 103% | [6] 87.9% | [7] 100% | [8] 86.3% | [9] 99.6% | [10] 97.2%

Oc1ccc(-c2nc3ccccc3s2)cc1CN(Cc1ccccn1)Cc1ccccn1
active: [5] 8.51% | [7] -67.4% | [8] 8.93% | [9] 2.31%
inactive: [1] 15.2% | [2] 25.7% | [3] 38.7% | [4] 20.5% | [6] 30.3% | [10] 33.1%

CCc1onc(-c2ccc(OC)cc2)c1-c1ccccc1OCCN(CC)CC
inactive: [1] 98.2% | [2] 60.3% | [3] 60.9% | [4] 91.3% | [5] 93.9% | [6] 75.1% | [7] 81% | [8] 97.7% | [9] 71.9% | [10] 100%
